Source: PubChem BioAssay (NCI)
This is part of a sample that, as a whole, favours compounds with a hit. Of some 83,000 tested, about 20% had one in any assay.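 Assay: single dose, 48 h. Readout: percent growth (0 = no net growth; negative = cell death). Active: <10.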 Calls of active or inactive are those of the source.

test system: M14 melanoma; assay: NCI-60 one-dose screen, 48 h (100 = growth as untreated, 0 = no growth, -100 = all killed); details: 10 µM unless noted
Procedure: Growth inhibition of the M14 human tumor cell line is measured as a screen for anti-cancer activity. Cells are grown in 96 well plates and exposed to the test compound for 48 hours. Compounds are tested at a single concentration, which is 10^-5 M for most compounds. The reported endpoint is percent growth (GI% or GIPRCNT), where numbers from 0 - 100% represent growth inhibition, and numbers from -100% - 0 represent cell death. For example, a value of 40 represents 60% growth inhibition. A value of 0 means no net growth occurred over the course of the experiment. A value of -40 indicates 40% of cells at the beginning of the experiment died by the end of the experiment. A value of -100 means all cells are dead at the end of the experiment.
NCI-60 Human Tumor Cell Lines Screen was performed using the standard one-dose NCI protocol, which is described in more detail at https://dtp.cancer.gov/discovery_development/nci-60/default.htm.
Compounds with GIPRCNT values below 10 were considered active. Activity score was based on GIPRCNT using the following formula: […]
Score is 0 for GIPRCNT values of 100 or above, 50 for GIPRCNT values of 0, and 100 for GIPRCNT values of -100.

Compound	growth
Nc1c(C(=O)Nc2cccc(Br)c2)sc2nc3c(cc12)C(=O)CCC3	35.7% (inactive)
CCN1CCN(C(=O)[C@]23CCC(C)(C)C[C@@H]2C2=CC[C@@H]4[C@@]5(C)C/C(=C/c6cccnc6)C(=O)C(C)(C)[C@@H]5CC[C@@]4(C)[C@]2(C)CC3)CC1	34.4% (inactive)
CNC(=O)c1cc(Oc2ccc3nc(NC(=O)Nc4ccc(Cl)cc4)sc3c2)ccn1	63% (inactive)
C=C1C(=O)O[C@H]2[C@H]1CC/C(COC(=O)N[C@H](Cc1c[nH]c3ccccc13)C(=O)OC)=C\CC[C@@]1(C)O[C@@H]21	44.1% (inactive)
CC(=O)OC[C@]12CC[C@@H](/C(C)=N/O)[C@@H]1[C@H]1CC[C@@H]3[C@@]4(C)CCCNC(C)(C)[C@@H]4CC[C@@]3(C)[C@]1(C)CC2	78.1% (inactive)
Cc1cc(N(CCCNc2ccnc3cc(Cl)ccc23)Cc2ccco2)nc(N2CCOCC2)n1	72.5% (inactive)
N#C/C(=C\c1ccc(-c2ccc(Br)cc2)o1)c1nc(-c2ccco2)cs1	89.2% (inactive)
CCNCCCn1c2c(c3ccc([N+](=O)[O-])cc3c1=O)C(=O)c1cc(OC)cnc1-2	-37.1% (active)
CCCCCC1CCCCN1C(=O)OCC (stereo not given)	97.4% (inactive)
O=S(=O)(NCCCNc1cc(-c2cn(-c3ccccc3)nc2-c2cccc(O)c2)ccn1)c1ccc(F)cc1	26.6% (inactive)
CN1CCN(c2nc(-c3cccc4ccccc34)nc3sc4c(c23)CCCCCC4)CC1	93.2% (inactive)
O=P(O)(c1ccccc1)c1ccccc1I	90.1% (inactive)
O=c1c(CNc2ccc(S(=O)(=O)Nc3ncccn3)cc2)coc2ccccc12	99.2% (inactive)
Nc1c(C(=O)Nc2c(Cl)cccc2Cl)sc2nc3c(cc12)CCCC3	46.6% (inactive)
CC/C=C\C[C@H]1CC=C2C(=O)C=C[C@@H]2CC=CCCCC(=O)O[C@@H](CCCCC)CC=C2C(=O)C=C[C@@H]2CC=CCCCC(=O)O[C@@H](CCCCC)CC=C2C(=O)C=C[C@@H]2CC=CCCCC(=O)O[C@@H](CCCCC)CC=C2C(=O)C=C[C@@H]2CC=CCCCC(=O)O1	-3.08% [7.9 µM] (active)
O=C1c2cc3c(cc2-c2c1c1ccc(Cl)cc1c(=O)n2C[C@H](O)[C@@H](O)[C@H](O)CO)OCO3	4.34% (active)
CC(=O)c1c(C)[nH]c(-c2nc3ccc(N4CCN(C)CC4)cc3[nH]2)c1-c1ccc(N(C)C)cc1	34.6% (inactive)
c1ccc2[nH]c(-c3ccc(Nc4nc(N5CCCCC5)nc(N5CCOCC5)n4)cc3)nc2c1	-24.5% (active)
COc1ccc2c(c1)c(-c1nc(-c3c[nH]c4ncccc34)cs1)cn2CCCN1CCCCC1	-84.1% (active)
N=c1c(S(=O)(=O)c2ccccc2)cc2c(=O)n3ccccc3nc2n1C1CCCC1	110% (inactive)

Compound	growth
COc1cc2nc(Cl)nc(Nc3cccc(C(=O)/C=C/c4ccc(Cl)cc4)c3)c2cc1OC	70.2% (inactive)
COC(=O)[C@@H]1[C@H]2C[C@H]3c4[nH]c5cc(OC)ccc5c4CCN3C[C@@H]2C[C@H](OC(=O)/C=C/c2ccnc(OC)c2)[C@H]1OC	93.2% (inactive)
c1cc(N2CCCC2)c2nc(-c3[nH]ncc3Nc3ncnc4[nH]ccc34)[nH]c2c1	-77.1% (active)
O=C1CCN2C(=O)Nc3ccccc3C2C1 (stereo not given)	86.3% (inactive)
CC1(n2nnnc2N2CCCN(c3ncccc3N)CC2)CCC1	97.8% (inactive)
COc1ccc(-c2cc(-c3c(C)oc4cc5occc5c(OC)c4c3=O)nc(N)c2C#N)cc1OC	72.2% (inactive)
COc1cc(-c2cc3ncccc3c3[nH]c(=O)c4cccnc4c23)cc(OC)c1OC	12.8% (inactive)
Nc1c2c(nc3ccc(Cl)cc13)CC(c1ccccc1)CC2=O (stereo not given)	13.9% (inactive)
CC[C@]12C=CCN3CC[C@@]4(c5cc([C@H]6CCC(=O)N6)c(OC)cc5N(C)[C@H]4[C@@](O)(C(=O)OC)[C@@H]1OC(C)=O)[C@@H]32	95.5% [2.5 µM] (inactive)
O=C(O[C@@H]1Cc2c(O)cc(O)cc2O[C@@H]1c1cc(O)c(O)c(O)c1)c1cc(O)c2c(c1)OCO2	91.9% (inactive)
CC1(C)NC2=C(C(Nc3cccnc3)N1)C(c1ccc([N+](=O)[O-])cc1)C(C(=O)c1ccc(N=[N+]=[N-])cc1)O2 (stereo not given)	104% (inactive)
Cc1csc(Nc2nc(-c3cccc(Br)c3)nc(C(Cl)(Cl)Cl)n2)n1	86.4% (inactive)
Cc1ccc(Nc2c(C(N)=O)cnc3ccc(S(=O)(=O)Nc4cc(C)on4)cc23)cc1	100% (inactive)
Cn1cc(-c2nc(-c3cn(C)c4ncccc34)cs2)c2cc(F)ccc21	17.2% (inactive)
COc1ccc(C2(Cl)c3ccccc3N(c3ccccc3)c3ccccc32)cc1	-55.1% (active)
CCC1C(=O)COC1=O (stereo not given)	93.2% (inactive)
CCN1CCN(C(=O)[C@]23CCC(C)(C)C[C@H]2C2=CC[C@@H]4[C@@]5(C)CC/C(=N/O)C(C)(C)[C@@H]5CC[C@@]4(C)[C@]2(C)CC3)CC1	65.6% (inactive)
CCN(CC)c1ccc(/C=C/c2cc(C)c3ccccc3n2)cc1	38.2% (inactive)
CC1(C)C=CC[C@]2(C)[C@H]3CC[C@@H]4[C@H]5[C@H](C(=O)/C=C/c6cccnc6)CC[C@]5(CO)CC[C@@]4(C)[C@]3(C)CC[C@@H]12	-74.4% (active)
N=C(N)N=Nc1ccc(O)cc1	81.6% [100 µM] (inactive)
